Source: PubChem BioAssay (National Center for Advancing Translational Sciences (NCATS))
A selection: hits, their analogues and other compounds. The true share with any hit is near 6%.
D1 ag – Allosteric Agonists of the Human D1 Dopamine Receptor: qHTS; 360,000 tested, 1% active; activation, % at 2 µM; HEK293 T-REx D1 cells, calcium flux, agonist mode; D(1A) dopamine receptor (Homo sapiens), P21728; in the data active = activation above about 30%; note: 0% is about no effect
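Tetracycline-induced HEK293 TREx D1 cells, force-coupled to calcium signalling, were dye-loaded with a no-wash calcium kit. Compound was pin-added after a 10 s baseline. Fluorescence was read kinetically at 1 cycle/s for 180 s, with calcium rises flagged as agonism.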
D1 antag – Antagonist of Human D 1 Dopamine Receptor: qHTS. D(1A) dopamine receptor (Homo sapiens), P21728. HEK293 TREx D1 cells, calcium flux, dopamine EC80; hits give low values. activity change, negative = inhibition, % at 10 µM. 360,000 tested, 3.2% active; in the data active = activity change below about -30%; note: % is set by controls: 0 for no effect and ±100 for the full control effect
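After overnight tetracycline induction at 30 C, force-coupled D1 HEK293 cells took up a no-wash calcium dye at room temperature. Compounds were added and monitored 180 s, and the response to EC80 dopamine was then recorded.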
D3 ag – qHTS of D3 Dopamine Receptor Agonist: qHTS. D(3) dopamine receptor (Homo sapiens), P35462. D3R DiscoveRx beta-arrestin cells, luminescence, 90 min. max activation, %. 410,000 tested, 0.58% active; in the data active = max activation above about 30%; note: 0% is about no effect
Target sequence (P35462 whole entry, looked up): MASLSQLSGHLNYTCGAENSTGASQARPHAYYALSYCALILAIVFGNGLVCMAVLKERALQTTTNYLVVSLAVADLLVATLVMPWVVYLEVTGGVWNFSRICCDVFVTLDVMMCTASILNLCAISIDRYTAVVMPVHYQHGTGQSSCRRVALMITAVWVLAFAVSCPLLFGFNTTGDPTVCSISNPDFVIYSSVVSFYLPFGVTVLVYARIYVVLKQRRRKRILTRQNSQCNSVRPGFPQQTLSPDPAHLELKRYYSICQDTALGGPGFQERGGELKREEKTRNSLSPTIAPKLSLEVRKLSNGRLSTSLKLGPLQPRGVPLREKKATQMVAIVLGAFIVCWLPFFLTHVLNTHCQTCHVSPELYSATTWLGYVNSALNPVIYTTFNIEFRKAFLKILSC
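Agonist-mode cell screen: cells plated at 1500/well and incubated overnight at 37 °C, then exposed to library compounds for 90 min at 37 °C. Detection reagent was added for 30–60 min at room temperature, and luminescence was read.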
D1 potentiator – Potentiators of Human D1 Dopamine Receptor: qHTS. AID 504651, 2011. 360,000 tested, 0.036% active. potentiation, % at 10 µM. HEK293 TREx D1 cells, calcium flux, dopamine EC20 potentiation. D(1A) dopamine receptor (Homo sapiens), P21728; in the data active = potentiation above about 30%; note: 0% is about no effect
D3 antag – qHTS of D3 Dopamine Receptor Antagonist: qHTS. AID 652054, 2013. D3R cells, DiscoveRx beta-arrestin luminescence, antagonist mode; hits give low values. D(3) dopamine receptor (Homo sapiens), P35462. max response, negative = inhibition, %. 360,000 tested, 2.5% active; in the data active = max response below about -50%; inconclusive = no clear call, values can overlap the other calls; note: % is set by controls: 0 for no effect and ±100 for the full control effect
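Cells expressing the human receptor were seeded at 1500 cells/well, incubated overnight at 37 degrees C in 5% CO2, then exposed to library compounds with dopamine controls for 90 minutes at 37 degrees C before luminescent detection.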
Starred values were filed as active, the others as inactive; ? = inconclusive; . = not tested or not shown; ! = repeats disagree.

SMILES	D1 ag	D1 antag	D3 ag	D1 potentiator	D3 antag
COCCCNCCCCOc1cccc(Br)c1	5	3	-5	-3	-61*
OCCN(CCO)c1nc(N2CCCCC2)c2nc(N(CCO)CCO)nc(N3CCCCC3)c2n1	319*	-39*	-1	8	-6
CCOc1ccc(C(=O)NCCC(=O)N2CCC3(CC2)NCCc2[nH]cnc23)cc1OCC	1	-63*	-1	5	-1
O=C(C[C@H]1C(=O)N(CCc2ccccc2)C[C@@H]1Cc1ccccc1)Nc1ccccc1	11	0	-6	-2	-1
CC1(C(=O)Nc2cccc(NS(C)(=O)=O)c2)CCN1CCc1ccccc1 (stereo not drawn)	.	.	-10	.	-14
Cc1ccc(C(=O)O)cc1S(=O)(=O)N1CCOCC1	4	-10	11	1	-72*
CCOc1ccc(NC(=O)CN2C(=O)NC(C)(c3ccc(OC(F)F)cc3)C2=O)cc1 (stereo not drawn)	38*	-43*	3	-15	12
Cn1ccc2c(N(Cc3ccccc3)Cc3ccccc3)cc3c(c21)C1CCC3O1 (stereo not drawn)	.	.	-4	.	7
O=C(CSc1ncc(S(=O)(=O)c2ccc(Cl)cc2)c(=O)[nH]1)Nc1cccc(C(F)(F)F)c1	0	-32*	-1	4	.
Cc1ccc(C(=O)NCC(=O)OCc2cc(=O)n3nc(C4CCCCC4)sc3n2)cc1	0	-45*	2	-4	.
C=CCc1ccc(OCCCCNC(C)CC)c(OC)c1 (stereo not drawn)	6	-3	-10	-1	-19
COc1ccc(NC2=Nc3ccccc3CC2)cc1	2	2	-34	-7	-56*
OC(COc1cc(Cl)c(Cl)cc1Cl)CN1CCN(c2ncccn2)CC1 (stereo not drawn)	11	0	16	-8	?
COc1ccc(CNCC(=O)Nc2cc(OC)cc(OC)c2)cc1	27	-6	-19	3	?
CNC(=O)c1ccc(NC(=O)COc2ccc(-c3nn(C)c(=O)c4ccccc34)cc2)cc1	7	9	2	-3	.
COc1cc(-c2nc(-c3ccc4c(c3)[nH]c(=O)n4C)no2)cc(OC)c1OC	2	-17	1	-2	.
Cc1cccc(CS(=O)(=O)Cc2ccc(C(=O)NCc3cccs3)o2)c1	4	-6	32*	-8	6
O=C(O)c1ccc(-n2nnnc2SCc2ccccc2)cc1	2	0	0	-5	?
CN1CCCC(OC(=O)c2ccccc2F)C1 (stereo not drawn)	1	3	-16	-7	-18
Cc1cc2c(n1-c1ccc(C(=O)NCc3cccc(Br)c3)cc1)CCC(C)C2 (stereo not drawn)	2	-60*	-14	-4	.
O=C(CN1C(=O)CC(c2ccco2)Sc2ccccc21)Nc1cccc(C(F)(F)F)c1 (stereo not drawn)	22	-29	-8	-3	.
Cc1ccc(NC(=O)c2c(C)nn(-c3ccccc3)c2-n2cccc2)c(Cl)c1	4	-33*	-4	-3	.
O=C(CSc1nc(C2CCCCC2)nc2ccccc12)NCc1ccc2c(c1)OCO2	5	-46*	3	-3	-11
O=C(c1ccc(CNS(=O)(=O)c2ccc(Br)cc2)cc1)N1CCCCCC1	6	-6	4	-2	-10
c1ccc2c(c1)OCC(c1nnc3sc(-c4cnccn4)nn13)O2 (stereo not drawn)	1	-7	30*	-3	21
SMILES	D1 ag	D1 antag	D3 ag	D1 potentiator	D3 antag
COc1ccc(NC(=O)CSc2nc(-c3ccc(OC)cc3)cc(=O)[nH]2)cc1	57*	7	1	-4	.
CN(C)c1cc2c(cc1NC(=O)c1ccc(F)cc1)n(C)c(=O)n2C	4	2	15	1	.
COc1ccc(-c2nc(SCC(=O)NC(C)CCc3ccccc3)n[nH]2)cc1 (stereo not drawn)	5	-33*	15	-2	.
O=C1CN(C(=O)COC(=O)c2cccc(OCc3ccccc3)c2)c2ccccc2N1	7	-89*	6	4	-2
O=C(NCC[C@@H]1CC[C@@H](NC(=O)c2cnccn2)[C@@H](CO)O1)c1ccc2c(c1)OCO2	.	.	6	.	-8
COc1cccc(CNS(=O)(=O)c2cc3c4c(c2)CCN4C(=O)CC3)c1	3	10	-29	-5	-72*
CC(=O)c1ccc(C(=O)Nc2ccc3c(c2)C(=O)NC3=O)cc1	0	-35*	-5	-8	?
CC(C)(C)n1cnc2cc(NS(=O)(=O)c3ccccc3)ccc21	13	12	-3	-5	10
COc1ccccc1NS(=O)(=O)c1ccc(C(=O)NCC2(N(C)C)CCCCC2)cc1	3	0	-8	6	-25
CC(=O)c1cccc(-c2ccnc3c2CC(C(=O)NCc2ccc(N4CCN(C)CC4)cc2)O3)c1 (stereo not drawn)	.	.	-14	.	3
Cc1c(N2C(=O)CS/C2=N\N=C\c2ccccc2O)c(=O)n(-c2ccccc2)n1C	0	-4	39*	-1	10
C#Cc1nc(Nc2cccc(Cl)c2)nc(NC2CCCC2)n1	2	-20	.	0	.
O=C(COc1ccccc1Cl)NNC(=O)c1cc(S(=O)(=O)N2CCOCC2)ccc1N1CCCC1	1	-32*	3	-14	7
CC1CCc2c(sc(NC(=O)c3ccc(Cn4cc([N+](=O)[O-])cn4)o3)c2C#N)C1 (stereo not drawn)	1	-5	-9	-2	-69*
CN1CCN(c2cc(C(F)(F)F)nc3ccc(F)cc23)CC1	3	0	-2	-2	45
O=C(N/N=C/c1ccccc1)c1[nH]c2ccc(Br)cc2c1-c1ccccc1	2	-5	-19	3	-89*
COc1cc(/C=C(\C#N)C(=O)Nc2ccccc2)ccc1OCCN1CCOCC1	1	-22	2	-7	6
Cc1ccc(CN2CCC(c3cc(-c4ccc(Cl)cc4)n[nH]3)CC2)cc1	14	-13	-8	-8	-91*
Cc1ccc(S(=O)(=O)Nc2c(C)nn(C)c2C)c(C)c1	6	-8	0	-3	-7
CCOC(=O)N1CCN(c2ccc(S(=O)(=O)N(Cc3ccccc3)Cc3ccccc3)cn2)CC1	27	-31*	3	-6	17
COc1cccc(NC(=O)CN(C)CC(=O)Nc2ccc(C)c(S(=O)(=O)N3CCOCC3)c2)c1	.	.	1	.	48
Clc1cccc(-c2ccc(CNCCCN3CCOCC3)o2)c1	10	-4	-23	-2	-80*
CCOCCCNC(=O)CCn1nc(-c2ccc(Cl)cc2)ccc1=O	-1	-2	-5	12	-20
Clc1ccc(SCCOCCN2CCc3ccccc3C2)cc1	2	-8	-11	3	-88*
Cc1cc2cc3c(=O)[nH]c(=O)cc-3n(CC(O)C(O)C(O)CO)c2cc1C (stereo not drawn)	.	.	-24	.	-97*
CCOc1ccccc1N1CCN(Cc2cn[nH]c2-c2ccc(F)cc2)CC1	43*	58	-17	4	-84*
Cc1nc([N+](=O)[O-])c(C(=O)OCc2ccc(C#N)cc2)n1C	3	-16	-11	-9	-19
CCCSc1ncc(Cl)c(C(=O)N(Cc2ccccc2)c2ccc(OC)cc2)n1	16	-36*	-10	-2	.
Clc1ccc(OCCCCSc2ncccn2)cc1	1	-11	-4	-2	-8
